The supplement of paper PMC11006884
About 6,500 targets were measured; listed, in parts, are those with a hit and a random draw of the rest. About 2% of all pairs of compound and target were hits. Unmarked numbers belong to inactive results.

What follows are targets tested with COC(=O)C#Cc1ccccc1 [methyl 3-phenylpropiolate] (assay: log2 ratio of iodoacetamide-alkyne labeling of the cysteine site, DMSO over compound (competition); higher = stronger covalent engagement of the cysteine by the compound, active = 1 or more). Details: 500 µM; treatment time 1 h; system: HEK293T cell lysate.
How it was run: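 For each cysteine, the log2 competition ratio is mean control-channel reporter intensity over mean compound-channel reporter intensity. HEK293T lysate (2 mg/mL) was exposed to vehicle or electrophile (500 µM, 1 h, ambient temperature), labelled with iodoacetamide alkyne (1 h), clicked to sCIP-TMT reagents, digested overnight with trypsin at 37 °C, streptavidin-enriched and analysed by Orbitrap Eclipse LC-MS/MS with FAIMS and FragPipe. Cysteines quantified in only one of three replicates, each with duplicate channels, were excluded.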

UniProt Q08379, sequence (Q08379 whole entry): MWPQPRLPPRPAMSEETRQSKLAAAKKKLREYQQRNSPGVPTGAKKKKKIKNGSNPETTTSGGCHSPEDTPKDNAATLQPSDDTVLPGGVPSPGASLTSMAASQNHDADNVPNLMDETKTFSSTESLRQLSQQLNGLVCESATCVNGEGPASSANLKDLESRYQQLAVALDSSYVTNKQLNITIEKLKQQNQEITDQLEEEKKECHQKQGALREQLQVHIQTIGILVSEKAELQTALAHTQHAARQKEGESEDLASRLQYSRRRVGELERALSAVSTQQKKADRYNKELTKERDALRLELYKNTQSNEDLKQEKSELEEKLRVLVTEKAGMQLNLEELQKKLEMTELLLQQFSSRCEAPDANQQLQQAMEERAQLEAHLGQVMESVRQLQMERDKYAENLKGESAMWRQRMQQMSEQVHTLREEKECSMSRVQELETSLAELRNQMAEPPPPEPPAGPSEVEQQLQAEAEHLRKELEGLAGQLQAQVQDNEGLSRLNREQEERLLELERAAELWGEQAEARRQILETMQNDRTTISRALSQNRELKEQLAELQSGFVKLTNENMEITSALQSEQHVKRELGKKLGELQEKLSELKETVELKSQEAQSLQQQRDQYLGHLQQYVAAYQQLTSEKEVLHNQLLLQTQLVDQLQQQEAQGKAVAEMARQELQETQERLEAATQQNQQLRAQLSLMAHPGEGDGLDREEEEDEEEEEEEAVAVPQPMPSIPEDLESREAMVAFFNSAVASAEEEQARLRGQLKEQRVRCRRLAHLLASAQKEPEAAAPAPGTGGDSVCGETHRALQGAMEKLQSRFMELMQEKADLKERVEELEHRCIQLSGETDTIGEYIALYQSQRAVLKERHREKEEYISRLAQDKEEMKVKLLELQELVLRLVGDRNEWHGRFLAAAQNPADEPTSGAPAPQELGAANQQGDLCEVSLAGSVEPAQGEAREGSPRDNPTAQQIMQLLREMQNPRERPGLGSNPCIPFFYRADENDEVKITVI
UniProt P98194, sequence (P98194 whole entry, looked up): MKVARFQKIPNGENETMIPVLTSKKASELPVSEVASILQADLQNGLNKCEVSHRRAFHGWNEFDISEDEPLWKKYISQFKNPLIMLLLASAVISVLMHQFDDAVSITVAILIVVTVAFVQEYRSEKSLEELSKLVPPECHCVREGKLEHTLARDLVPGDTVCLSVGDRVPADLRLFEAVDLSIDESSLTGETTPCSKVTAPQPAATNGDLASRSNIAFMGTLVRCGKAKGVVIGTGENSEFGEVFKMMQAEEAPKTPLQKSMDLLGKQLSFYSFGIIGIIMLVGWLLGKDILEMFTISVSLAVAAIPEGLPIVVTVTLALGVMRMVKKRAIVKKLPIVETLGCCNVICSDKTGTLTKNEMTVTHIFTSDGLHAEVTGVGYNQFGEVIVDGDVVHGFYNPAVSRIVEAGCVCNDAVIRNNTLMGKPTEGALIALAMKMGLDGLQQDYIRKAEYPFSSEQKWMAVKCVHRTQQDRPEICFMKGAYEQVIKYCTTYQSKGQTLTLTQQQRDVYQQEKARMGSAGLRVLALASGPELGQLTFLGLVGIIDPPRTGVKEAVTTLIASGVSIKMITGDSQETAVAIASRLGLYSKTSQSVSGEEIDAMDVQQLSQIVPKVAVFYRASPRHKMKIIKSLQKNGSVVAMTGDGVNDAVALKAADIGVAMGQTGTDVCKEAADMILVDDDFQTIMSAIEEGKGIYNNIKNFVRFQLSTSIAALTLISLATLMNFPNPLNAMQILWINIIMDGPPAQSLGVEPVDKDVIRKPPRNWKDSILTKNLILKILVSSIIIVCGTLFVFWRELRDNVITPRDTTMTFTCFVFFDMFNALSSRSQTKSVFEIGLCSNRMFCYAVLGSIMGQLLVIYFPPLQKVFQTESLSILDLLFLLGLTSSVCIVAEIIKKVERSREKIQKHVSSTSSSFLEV
UniProt P56277, sequence (P56277 whole entry): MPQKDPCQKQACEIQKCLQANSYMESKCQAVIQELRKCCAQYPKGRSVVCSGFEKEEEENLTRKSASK
UniProt Q14738, sequence (Q14738 whole entry): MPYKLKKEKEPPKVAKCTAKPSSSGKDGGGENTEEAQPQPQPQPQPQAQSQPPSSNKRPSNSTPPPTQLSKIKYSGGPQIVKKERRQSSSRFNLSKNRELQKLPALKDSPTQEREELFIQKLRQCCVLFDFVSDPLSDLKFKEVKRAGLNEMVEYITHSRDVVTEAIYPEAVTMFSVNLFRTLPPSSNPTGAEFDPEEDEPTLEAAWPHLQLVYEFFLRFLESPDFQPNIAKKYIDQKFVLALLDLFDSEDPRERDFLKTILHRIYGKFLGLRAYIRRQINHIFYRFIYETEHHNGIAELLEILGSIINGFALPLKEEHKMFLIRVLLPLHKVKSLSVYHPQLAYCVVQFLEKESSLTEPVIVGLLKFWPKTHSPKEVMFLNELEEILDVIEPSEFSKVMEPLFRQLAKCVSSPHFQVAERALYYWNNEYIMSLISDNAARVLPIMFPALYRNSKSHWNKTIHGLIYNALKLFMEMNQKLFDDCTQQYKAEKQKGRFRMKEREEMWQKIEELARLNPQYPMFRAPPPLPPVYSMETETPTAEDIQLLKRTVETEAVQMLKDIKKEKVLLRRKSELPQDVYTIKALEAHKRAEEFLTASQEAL
UniProt Q01082, sequence (Q01082 whole entry, looked up): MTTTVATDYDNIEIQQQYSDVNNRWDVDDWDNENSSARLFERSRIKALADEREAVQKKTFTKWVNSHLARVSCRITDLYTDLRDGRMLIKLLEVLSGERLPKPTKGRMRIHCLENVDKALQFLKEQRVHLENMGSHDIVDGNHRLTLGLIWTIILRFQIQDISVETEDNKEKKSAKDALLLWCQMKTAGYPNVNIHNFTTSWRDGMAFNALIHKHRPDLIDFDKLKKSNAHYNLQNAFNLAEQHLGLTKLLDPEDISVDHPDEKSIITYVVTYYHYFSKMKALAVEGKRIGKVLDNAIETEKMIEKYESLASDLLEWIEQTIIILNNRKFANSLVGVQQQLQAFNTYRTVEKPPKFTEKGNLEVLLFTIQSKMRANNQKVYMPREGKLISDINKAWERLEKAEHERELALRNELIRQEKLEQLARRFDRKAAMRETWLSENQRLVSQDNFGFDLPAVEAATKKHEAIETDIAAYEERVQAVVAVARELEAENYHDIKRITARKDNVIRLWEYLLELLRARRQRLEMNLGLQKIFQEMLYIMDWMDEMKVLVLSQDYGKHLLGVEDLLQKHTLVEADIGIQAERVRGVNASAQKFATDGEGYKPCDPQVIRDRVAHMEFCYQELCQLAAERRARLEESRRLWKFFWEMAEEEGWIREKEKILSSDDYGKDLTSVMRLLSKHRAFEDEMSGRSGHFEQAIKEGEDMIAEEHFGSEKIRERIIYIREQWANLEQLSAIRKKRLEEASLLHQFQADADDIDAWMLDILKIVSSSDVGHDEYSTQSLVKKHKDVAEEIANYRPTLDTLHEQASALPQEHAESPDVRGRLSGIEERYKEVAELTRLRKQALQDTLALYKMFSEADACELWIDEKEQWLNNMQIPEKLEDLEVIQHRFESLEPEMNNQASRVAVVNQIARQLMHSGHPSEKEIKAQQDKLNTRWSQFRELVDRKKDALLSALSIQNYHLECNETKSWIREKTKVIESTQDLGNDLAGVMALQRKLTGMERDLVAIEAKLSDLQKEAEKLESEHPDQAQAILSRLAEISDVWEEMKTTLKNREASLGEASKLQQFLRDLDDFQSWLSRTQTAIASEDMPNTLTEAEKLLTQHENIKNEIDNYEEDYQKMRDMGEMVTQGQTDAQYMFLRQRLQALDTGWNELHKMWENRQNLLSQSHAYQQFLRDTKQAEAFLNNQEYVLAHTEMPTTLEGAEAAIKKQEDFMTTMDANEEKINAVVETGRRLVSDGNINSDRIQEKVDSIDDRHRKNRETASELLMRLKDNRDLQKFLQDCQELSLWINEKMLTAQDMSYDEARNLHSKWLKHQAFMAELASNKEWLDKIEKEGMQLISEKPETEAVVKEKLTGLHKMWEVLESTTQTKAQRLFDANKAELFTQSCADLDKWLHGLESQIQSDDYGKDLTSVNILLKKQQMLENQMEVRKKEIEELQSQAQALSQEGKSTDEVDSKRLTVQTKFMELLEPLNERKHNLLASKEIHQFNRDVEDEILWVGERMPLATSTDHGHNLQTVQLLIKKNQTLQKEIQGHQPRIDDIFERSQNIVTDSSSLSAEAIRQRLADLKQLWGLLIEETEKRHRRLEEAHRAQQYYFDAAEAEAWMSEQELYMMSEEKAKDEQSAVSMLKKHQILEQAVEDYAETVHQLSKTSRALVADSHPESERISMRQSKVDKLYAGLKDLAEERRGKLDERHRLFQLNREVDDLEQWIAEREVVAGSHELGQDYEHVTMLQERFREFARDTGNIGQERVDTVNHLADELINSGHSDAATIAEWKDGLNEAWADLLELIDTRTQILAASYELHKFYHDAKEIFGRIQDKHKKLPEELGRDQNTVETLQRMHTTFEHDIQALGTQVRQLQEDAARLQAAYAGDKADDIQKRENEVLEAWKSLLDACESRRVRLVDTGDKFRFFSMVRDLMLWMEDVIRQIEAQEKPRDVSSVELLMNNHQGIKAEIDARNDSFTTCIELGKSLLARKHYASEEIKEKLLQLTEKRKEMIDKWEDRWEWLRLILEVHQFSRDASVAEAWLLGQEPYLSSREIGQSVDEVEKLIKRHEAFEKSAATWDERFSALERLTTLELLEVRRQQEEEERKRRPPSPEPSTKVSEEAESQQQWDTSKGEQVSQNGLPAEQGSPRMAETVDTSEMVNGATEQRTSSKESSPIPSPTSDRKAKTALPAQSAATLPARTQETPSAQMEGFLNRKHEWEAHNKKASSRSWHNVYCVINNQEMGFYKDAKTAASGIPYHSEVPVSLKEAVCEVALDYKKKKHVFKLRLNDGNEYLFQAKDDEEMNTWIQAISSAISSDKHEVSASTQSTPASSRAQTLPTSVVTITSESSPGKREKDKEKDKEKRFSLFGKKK

| Target | log2 ratio of iodoacetamide-alkyne labeling |
| --- | --- |
| DOCK11 C409 (UniProt Q5JSL3) | -0.0544 |
| PPP2R5D C17 (UniProt Q14738) | 0.818 |
| BLM C704 (UniProt P54132) | 0.6 |
| MCM6 C242 (UniProt Q14566) | 0.192 |
| PPA1 C274 (UniProt Q15181) | 0.425 |
| UniProt P61163_C222 | 0.293 |
| GANAB C423 (UniProt Q14697) | 0.019 |
| ADAR C392 (UniProt P55265) | 0.693 |
| BLM C685 (UniProt P54132) | 0.197 |
| EXOSC9 C9 (UniProt Q06265) | 0.307 |
| BOP1 C373 (UniProt Q14137) | 0.0315 |
| KIF14 C442 (UniProt Q15058) | 0.0677 |
| TTLL12 C126 (UniProt Q14166) | -0.117 |
| SPTBN1 C112 (UniProt Q01082) | 0.622 |
| ACOX1 C199 (UniProt Q15067) | 0.0457 |
| AARS2 C750 (UniProt Q5JTZ9) | 0.846 |
| GOLGA2 C794 (UniProt Q08379) | 1.07 (active) |
| MDC1 C128 (UniProt Q14676) | 0.14 |

| Target | log2 ratio of iodoacetamide-alkyne labeling |
| --- | --- |
| IAH1 C9 (UniProt Q2TAA2) | 2.43 (active) |
| DYNC1H1 C1977 (UniProt Q14204) | 0.124 |
| FOXK1 C439 (UniProt P85037) | 0.622 |
| ATP2C1 C162 (UniProt P98194) | 0.0772 |
| UniProt P60891_C230 | 0.704 |
| CLTC C870 (UniProt Q00610) | 0.621 |
| UniProt P62330_C155 | 0.452 |
| BPTF C1357 (UniProt Q12830) | 0.53 |
| IAH1 C4 (UniProt Q2TAA2) | 2.43 (active) |
| NSUN2 C184 (UniProt Q08J23) | -0.0329 |
| DYNC1H1 C4216 (UniProt Q14204) | 0.162 |
| NCAPD2 C1249 (UniProt Q15021) | 0.179 |
| MDC1 C1742 (UniProt Q14676) | 0.0644 |
| UniProt Q12905_C271 | 0.137 |
| SART3 C472 (UniProt Q15020) | 0.326 |
| CMC4 C12 (UniProt P56277) | 1.14 (active) |
| AKAP13 C683 (UniProt Q12802) | 0.255 |
